# Laboratory results: ChEMBL document CHEMBL2218924, “A broad activity screen in support of a chemogenomic map for kinase signalling research and drug discovery” (Biochem J, 2013)
# Legend:
# [1] = biological target: Vascular endothelial growth factor receptor 3 (Homo sapiens) (UniProt P35916); conditions: at 10 µM
# [2] = biological target: Macrophage colony-stimulating factor 1 receptor (Homo sapiens) (UniProt P07333); conditions: at 1 µM
# [3] = biological target: Macrophage colony-stimulating factor 1 receptor (Homo sapiens) (UniProt P07333); conditions: at 10 µM
# [4] = biological target: Tyrosine-protein kinase Fyn (Homo sapiens) (UniProt P06241); conditions: at 1 µM
# [5] = biological target: Tyrosine-protein kinase Fyn (Homo sapiens) (UniProt P06241); conditions: at 10 µM
# [6] = biological target: T1, Mitogen-activated protein kinase kinase kinase kinase 2 (Homo sapiens) (UniProt Q12851); conditions: at 1 µM
# T1 sequence (whole entry): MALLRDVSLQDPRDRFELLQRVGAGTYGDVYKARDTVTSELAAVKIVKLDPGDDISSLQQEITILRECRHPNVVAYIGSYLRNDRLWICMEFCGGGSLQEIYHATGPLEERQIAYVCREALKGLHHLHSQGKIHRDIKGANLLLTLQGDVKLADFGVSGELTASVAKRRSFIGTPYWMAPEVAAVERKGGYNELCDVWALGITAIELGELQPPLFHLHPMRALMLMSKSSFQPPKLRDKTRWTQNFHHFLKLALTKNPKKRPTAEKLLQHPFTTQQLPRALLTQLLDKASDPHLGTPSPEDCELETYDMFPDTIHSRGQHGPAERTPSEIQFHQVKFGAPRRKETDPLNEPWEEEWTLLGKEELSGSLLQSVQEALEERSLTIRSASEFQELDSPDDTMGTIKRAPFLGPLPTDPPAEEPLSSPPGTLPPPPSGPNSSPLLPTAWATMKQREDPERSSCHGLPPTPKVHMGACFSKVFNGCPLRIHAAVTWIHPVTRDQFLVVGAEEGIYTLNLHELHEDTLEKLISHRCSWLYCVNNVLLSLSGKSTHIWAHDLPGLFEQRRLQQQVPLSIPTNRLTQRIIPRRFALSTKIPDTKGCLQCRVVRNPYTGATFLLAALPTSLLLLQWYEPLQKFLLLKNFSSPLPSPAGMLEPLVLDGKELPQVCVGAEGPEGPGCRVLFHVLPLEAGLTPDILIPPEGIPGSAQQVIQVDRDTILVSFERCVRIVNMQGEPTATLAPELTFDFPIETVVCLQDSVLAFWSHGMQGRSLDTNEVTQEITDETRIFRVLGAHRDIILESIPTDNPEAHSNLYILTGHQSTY
# [7] = biological target: T1, Mitogen-activated protein kinase kinase kinase kinase 2 (Homo sapiens); conditions: at 10 µM
# [8] = biological target: G protein-coupled receptor kinase 5 (Homo sapiens) (UniProt P34947); conditions: at 10 µM
# [9] = biological target: G protein-coupled receptor kinase 6 (Homo sapiens) (UniProt P43250); conditions: at 10 µM
# [10] = biological target: T2, Rhodopsin kinase GRK7 (Homo sapiens) (UniProt Q8WTQ7); conditions: at 1 µM
# T2 sequence (whole entry): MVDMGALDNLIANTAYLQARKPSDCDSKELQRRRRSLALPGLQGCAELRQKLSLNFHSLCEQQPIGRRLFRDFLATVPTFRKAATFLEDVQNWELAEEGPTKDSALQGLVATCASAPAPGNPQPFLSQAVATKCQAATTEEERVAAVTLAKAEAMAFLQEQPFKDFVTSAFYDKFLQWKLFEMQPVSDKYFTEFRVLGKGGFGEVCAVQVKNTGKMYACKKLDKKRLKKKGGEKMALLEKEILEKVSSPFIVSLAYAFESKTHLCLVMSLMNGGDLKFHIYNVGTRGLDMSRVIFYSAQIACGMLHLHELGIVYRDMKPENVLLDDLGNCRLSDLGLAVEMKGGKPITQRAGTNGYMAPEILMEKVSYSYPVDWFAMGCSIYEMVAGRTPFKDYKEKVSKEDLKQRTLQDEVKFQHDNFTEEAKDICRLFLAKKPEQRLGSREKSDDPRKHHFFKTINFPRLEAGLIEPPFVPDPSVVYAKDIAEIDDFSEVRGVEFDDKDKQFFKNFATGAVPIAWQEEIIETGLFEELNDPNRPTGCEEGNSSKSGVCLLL
# Sequence of Macrophage colony-stimulating factor 1 receptor (Homo sapiens) (P07333 whole entry): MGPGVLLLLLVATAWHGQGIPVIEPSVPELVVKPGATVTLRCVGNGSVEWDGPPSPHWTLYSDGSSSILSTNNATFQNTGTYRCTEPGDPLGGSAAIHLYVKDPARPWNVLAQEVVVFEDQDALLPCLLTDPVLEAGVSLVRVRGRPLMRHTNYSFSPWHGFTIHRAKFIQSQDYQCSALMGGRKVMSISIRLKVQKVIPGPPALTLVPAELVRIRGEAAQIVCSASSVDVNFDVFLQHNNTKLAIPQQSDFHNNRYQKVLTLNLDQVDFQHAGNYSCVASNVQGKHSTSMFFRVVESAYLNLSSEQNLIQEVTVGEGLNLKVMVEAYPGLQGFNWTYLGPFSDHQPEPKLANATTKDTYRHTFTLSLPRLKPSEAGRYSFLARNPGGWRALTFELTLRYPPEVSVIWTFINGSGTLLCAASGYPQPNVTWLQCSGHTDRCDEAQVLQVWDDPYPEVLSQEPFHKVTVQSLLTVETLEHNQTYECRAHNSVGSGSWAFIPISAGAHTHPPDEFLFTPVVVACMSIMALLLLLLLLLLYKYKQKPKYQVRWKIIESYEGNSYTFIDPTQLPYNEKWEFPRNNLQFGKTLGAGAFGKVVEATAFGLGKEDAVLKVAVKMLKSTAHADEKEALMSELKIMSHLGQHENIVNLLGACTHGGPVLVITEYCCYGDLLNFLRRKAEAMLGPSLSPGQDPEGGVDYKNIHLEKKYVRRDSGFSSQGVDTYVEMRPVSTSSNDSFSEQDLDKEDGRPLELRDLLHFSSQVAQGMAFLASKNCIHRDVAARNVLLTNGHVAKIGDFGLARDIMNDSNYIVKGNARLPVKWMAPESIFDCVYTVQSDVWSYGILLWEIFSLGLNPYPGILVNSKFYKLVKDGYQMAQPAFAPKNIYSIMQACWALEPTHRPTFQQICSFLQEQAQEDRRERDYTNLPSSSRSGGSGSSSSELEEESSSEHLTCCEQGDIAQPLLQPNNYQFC
# Sequence of Tyrosine-protein kinase Fyn (Homo sapiens) (P06241 2-537 limits assumed): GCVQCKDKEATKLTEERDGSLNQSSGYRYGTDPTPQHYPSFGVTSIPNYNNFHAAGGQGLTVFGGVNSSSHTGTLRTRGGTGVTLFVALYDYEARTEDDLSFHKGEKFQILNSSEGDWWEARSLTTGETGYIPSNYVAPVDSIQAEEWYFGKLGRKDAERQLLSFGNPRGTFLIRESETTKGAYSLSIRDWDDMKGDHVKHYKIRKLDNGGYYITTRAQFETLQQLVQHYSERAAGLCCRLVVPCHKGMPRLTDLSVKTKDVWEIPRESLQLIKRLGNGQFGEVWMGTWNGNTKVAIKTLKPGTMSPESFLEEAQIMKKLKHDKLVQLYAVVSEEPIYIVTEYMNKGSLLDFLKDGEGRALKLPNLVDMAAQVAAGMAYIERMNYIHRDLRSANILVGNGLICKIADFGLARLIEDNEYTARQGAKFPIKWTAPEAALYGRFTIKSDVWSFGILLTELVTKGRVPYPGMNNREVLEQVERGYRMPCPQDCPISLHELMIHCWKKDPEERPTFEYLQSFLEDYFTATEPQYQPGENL
# Sequence of G protein-coupled receptor kinase 6 (Homo sapiens) (P43250 whole entry, looked up): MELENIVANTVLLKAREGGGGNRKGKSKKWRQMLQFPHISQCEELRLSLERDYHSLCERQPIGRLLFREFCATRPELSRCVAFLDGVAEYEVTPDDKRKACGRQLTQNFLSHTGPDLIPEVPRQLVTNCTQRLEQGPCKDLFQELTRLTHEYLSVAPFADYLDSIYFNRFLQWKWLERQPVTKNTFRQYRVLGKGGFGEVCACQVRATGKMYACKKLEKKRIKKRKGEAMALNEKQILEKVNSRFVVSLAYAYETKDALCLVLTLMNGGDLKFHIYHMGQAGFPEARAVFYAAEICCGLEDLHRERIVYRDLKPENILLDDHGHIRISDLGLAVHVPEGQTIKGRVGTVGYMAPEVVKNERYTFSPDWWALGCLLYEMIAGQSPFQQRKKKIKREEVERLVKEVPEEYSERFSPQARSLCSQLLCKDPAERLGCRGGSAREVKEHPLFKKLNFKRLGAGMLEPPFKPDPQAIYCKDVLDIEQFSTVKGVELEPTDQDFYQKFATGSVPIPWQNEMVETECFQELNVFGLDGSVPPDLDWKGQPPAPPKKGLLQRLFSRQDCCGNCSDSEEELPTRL
# Sequence of G protein-coupled receptor kinase 5 (Homo sapiens) (P34947 whole entry, looked up): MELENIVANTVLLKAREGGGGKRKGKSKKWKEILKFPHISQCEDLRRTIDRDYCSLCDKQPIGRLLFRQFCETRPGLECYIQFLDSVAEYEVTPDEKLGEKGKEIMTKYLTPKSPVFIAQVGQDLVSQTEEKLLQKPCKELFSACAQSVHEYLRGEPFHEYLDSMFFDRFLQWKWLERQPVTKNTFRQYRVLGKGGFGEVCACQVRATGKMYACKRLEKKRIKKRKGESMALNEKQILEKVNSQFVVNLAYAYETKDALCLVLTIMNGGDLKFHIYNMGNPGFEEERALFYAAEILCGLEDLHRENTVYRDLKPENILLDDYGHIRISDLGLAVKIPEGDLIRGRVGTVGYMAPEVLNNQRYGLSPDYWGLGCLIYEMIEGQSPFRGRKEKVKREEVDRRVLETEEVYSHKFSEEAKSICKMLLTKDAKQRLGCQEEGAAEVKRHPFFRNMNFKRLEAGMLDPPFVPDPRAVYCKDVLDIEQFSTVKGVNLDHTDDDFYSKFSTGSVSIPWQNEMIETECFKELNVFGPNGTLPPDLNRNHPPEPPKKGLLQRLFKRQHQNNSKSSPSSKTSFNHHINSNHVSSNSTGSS
# Sequence of Vascular endothelial growth factor receptor 3 (Homo sapiens) (P35916 whole entry): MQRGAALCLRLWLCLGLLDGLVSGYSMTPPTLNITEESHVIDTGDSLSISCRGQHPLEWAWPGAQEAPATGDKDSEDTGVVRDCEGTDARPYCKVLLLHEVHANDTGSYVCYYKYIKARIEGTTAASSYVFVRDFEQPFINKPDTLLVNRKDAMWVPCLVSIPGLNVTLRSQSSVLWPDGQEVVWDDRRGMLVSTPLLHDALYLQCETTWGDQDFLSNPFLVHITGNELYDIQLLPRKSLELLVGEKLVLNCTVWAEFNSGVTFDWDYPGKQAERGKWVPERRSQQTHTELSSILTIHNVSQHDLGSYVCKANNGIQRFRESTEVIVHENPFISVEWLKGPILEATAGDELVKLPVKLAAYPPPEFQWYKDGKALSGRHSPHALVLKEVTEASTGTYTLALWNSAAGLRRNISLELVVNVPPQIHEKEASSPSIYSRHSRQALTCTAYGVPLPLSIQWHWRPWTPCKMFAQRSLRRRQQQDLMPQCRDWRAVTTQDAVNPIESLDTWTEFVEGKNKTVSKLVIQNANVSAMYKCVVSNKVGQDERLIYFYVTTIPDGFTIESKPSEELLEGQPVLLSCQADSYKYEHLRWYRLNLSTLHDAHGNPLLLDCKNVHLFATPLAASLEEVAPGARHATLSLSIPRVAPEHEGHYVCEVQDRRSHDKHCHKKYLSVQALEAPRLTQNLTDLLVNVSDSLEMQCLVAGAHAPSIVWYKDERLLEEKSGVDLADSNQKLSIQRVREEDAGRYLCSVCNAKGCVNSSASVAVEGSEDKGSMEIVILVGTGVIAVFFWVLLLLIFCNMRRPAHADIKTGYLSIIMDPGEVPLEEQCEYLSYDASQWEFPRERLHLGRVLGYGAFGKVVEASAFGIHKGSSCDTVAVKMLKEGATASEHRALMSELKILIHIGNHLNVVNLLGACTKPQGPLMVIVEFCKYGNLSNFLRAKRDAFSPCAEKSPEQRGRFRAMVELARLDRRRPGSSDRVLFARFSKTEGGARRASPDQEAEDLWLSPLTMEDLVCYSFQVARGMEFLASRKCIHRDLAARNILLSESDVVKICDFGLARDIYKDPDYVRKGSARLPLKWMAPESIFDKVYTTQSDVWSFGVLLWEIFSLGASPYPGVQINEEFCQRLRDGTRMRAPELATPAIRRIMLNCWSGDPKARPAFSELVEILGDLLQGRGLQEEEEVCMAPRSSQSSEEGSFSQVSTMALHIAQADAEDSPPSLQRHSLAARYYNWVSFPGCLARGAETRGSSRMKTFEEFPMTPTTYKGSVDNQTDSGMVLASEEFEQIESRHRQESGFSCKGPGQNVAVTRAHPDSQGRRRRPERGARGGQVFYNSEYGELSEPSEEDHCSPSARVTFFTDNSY
Compound,residual activity [1],residual activity [2],residual activity [3],residual activity [4],residual activity [5],residual activity [6],residual activity [7],residual activity [8],residual activity [9],residual activity [10]
O=C1Cc2c([nH]c3ccc(Br)cc23)-c2ccccc2N1,22%,49%,23%,31%,11%,6%,-1%,96%,–,–
COc1cc2nccc(Oc3ccc(NC(=S)NC(=O)c4ccccc4C)cc3)c2cc1OC,0%,0%,-1%,-1%,0%,68%,44%,88%,79%,88%
CCCCc1c(-c2ccc(OC)cc2)[nH]c2nccnc12,3%,14%,8%,40%,37%,22%,32%,–,–,77%
O=C(c1cc2cc(O)ccc2[nH]1)c1cc2cc(O)ccc2[nH]1,1%,54%,10%,7%,1%,24%,4%,82%,78%,75%
Nc1nc(Nc2ccc(S(N)(=O)=O)cc2)nn1C(=O)c1c(F)cccc1F,0%,30%,7%,51%,10%,33%,6%,24%,–,55%
Nc1ncnc2c1cnn2-c1ccccc1,82%,–,67%,79%,58%,100%,–,–,93%,–
N#Cc1c(NC(=O)c2cccc3ccccc23)sc2c1CCCC2,86%,69%,74%,72%,87%,–,90%,98%,90%,–
Fc1ccc(-c2nc3n(c2-c2ccncc2)CCS3)cc1,43%,90%,84%,92%,83%,–,83%,–,–,–
CCCCc1c(-c2ccc(O)cc2)[nH]c2nccnc12,2%,–,6%,43%,11%,7%,4%,90%,90%,86%
Oc1cccc(-c2nc(N3CCOCC3)c3oc4ncccc4c3n2)c1,–,78%,80%,82%,88%,–,85%,–,–,93%
NC(=O)c1ccc(-c2nc(-c3ccc4c(c3)OCCO4)c(-c3ccccn3)[nH]2)cc1,46%,74%,64%,81%,83%,–,94%,–,88%,–
COc1ccc(COc2ccc(Cc3cnc(N)nc3N)cc2OC)cc1,115%,–,–,–,–,–,63%,–,–,–
CCN1/C(=C/C(C)=O)Sc2ccc(OC)cc21,65%,81%,66%,80%,–,74%,55%,–,79%,–
NCCNc1ncc(C(N)=O)c(Nc2cccc(C(F)(F)F)c2)n1,48%,57%,4%,–,–,13%,0%,79%,73%,–
O=c1c(-c2ccc(F)cc2)c(-c2ccncc2)[nH]n1-c1ccc(Cl)cc1,20%,–,61%,–,66%,–,–,100%,100%,–
CC(C)[C@H](CO)Nc1nc(Nc2cc(N)cc(Cl)c2)c2ncn(C(C)C)c2n1,3%,55%,21%,9%,0%,–,–,44%,40%,58%
CSc1nc(-c2ccc(F)cc2)c(-c2ccnc(NC(C)c3ccccc3)c2)[nH]1 (stereo not drawn),64%,–,41%,87%,69%,75%,56%,91%,–,–
COc1cc2ncnc(Nc3cccc(Cl)c3)c2cc1OC,6%,88%,38%,41%,6%,–,50%,–,–,106%
O=S(=O)(c1cccc2cnccc12)N1CCCNCC1,52%,–,–,–,–,–,83%,–,–,–

Compound,residual activity [1],residual activity [2],residual activity [3],residual activity [4],residual activity [5],residual activity [6],residual activity [7],residual activity [8],residual activity [9],residual activity [10]
CC(C)(C)n1nc(Cc2cccc3ccccc23)c2c(N)ncnc21,5%,59%,6%,30%,3%,–,44%,96%,–,98%
COc1ccc(Cl)cc1NC(=O)Nc1cc(C)nc2ccccc12,93%,89%,73%,–,–,93%,77%,–,92%,99%
O=C(c1ccccc1)c1ccc(N2CCOCC2)cc1O,85%,75%,55%,–,–,95%,89%,–,88%,–
CC(C)(C)c1nc2c3ccc(F)cc3c3c(=O)[nH]ccc3c2[nH]1,16%,54%,18%,–,–,19%,11%,66%,68%,–
COc1ccc2c(c1)c(C1=C(c3c[nH]c4ccccc34)C(=O)NC1=O)cn2CCCN(C)C,0%,59%,36%,–,60%,75%,30%,51%,–,–
CCOc1nc(NC(=O)Cc2cc(OC)ccc2OC)cc(N)c1C#N,64%,–,53%,–,–,–,72%,–,–,–
N#C/C(=C\c1ccc(O)c(O)c1)C(=O)NCc1ccccc1,–,67%,81%,–,80%,–,85%,–,–,–
N#C/C(=C1/Nc2ccccc2S1)c1ccnc(NCCc2cccnc2)n1,22%,70%,31%,–,–,79%,18%,–,–,–
COc1cc2c(cc1OC)-c1n[nH]c(Nc3cccc(F)c3)c1C2,–,1%,0%,16%,0%,–,44%,–,81%,–
O=S(=O)(NCCNC/C=C/c1ccc(Br)cc1)c1cccc2cnccc12,26%,116%,–,75%,55%,76%,42%,–,81%,–
O=C(Nc1nc2ccccc2n1CCN1CCOCC1)c1cccc([N+](=O)[O-])c1,40%,8%,5%,–,–,70%,67%,85%,–,–
NC(=O)c1cccc(-c2cc(Nc3ccc(OC(F)(F)F)cc3)ncn2)c1,81%,74%,73%,–,78%,–,88%,–,100%,–
O=C1NC(=O)C(c2cn(CCCn3ccnc3)c3ccccc23)=C1Nc1ccccc1,9%,66%,40%,–,–,54%,13%,30%,59%,75%
O=C(Nc1ccc(Cl)cc1)c1ccccc1NCc1ccncc1,0%,1%,0%,102%,70%,–,58%,–,–,–
O=C1Nc2ccccc2/C1=C\c1c(Cl)[nH]c2ccccc12,8%,79%,27%,81%,59%,–,69%,–,–,99%
Nc1nccc(-c2c(-c3ccc(F)cc3)ncn2C2CCNCC2)n1,10%,–,–,–,–,82%,61%,–,–,–
CC(C)N(CCC(=O)c1ccc2ccccc2c1)Cc1ccccc1,–,–,125%,88%,88%,82%,80%,–,–,–
O=c1cc(N2CCOCC2)oc2c(-c3ccccc3)cccc12,72%,66%,62%,–,–,–,70%,–,77%,–
